PNC inhibitor – High Content Assay for Compounds that inhibit the Assembly of the Perinucleolar Compartment. PC3M PTB-GFP, PNC prevalence imaging, 16 h; active compounds read low. activity change (PNC), negative = inhibition, % at 10 µM. 3.1% of 140,000 active. AID 2417, 2010;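 active = readout at or below -70, meaning at least 70% loss of cells showing the perinucleolar compartment, a nuclear body marking cancer cells; inconclusive = readout between -30 and a set limit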;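 note: plate controls were DMSO wells for no effect and camptothecin positive control wells for full effect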
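Read-out is percentage of cells bearing a perinucleolar compartment, from automated 20x imaging of fixed, Hoechst-stained PC3M PTB-GFP cells. Cells were seeded 4 h, then exposed 16 h to compound (23 nl of library stock) in duplicate plates.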
12-hLO inh – qHTS Assay for Inhibitors of 12-hLO (12-human lipoxygenase); purified 12-hLO, xylenol orange hydroperoxide absorbance; Potency, µM (series often up to 57.1 µM), for inactives: at the top dose activity change, negative = inhibition, actives largely listed as inhibitors; 0.12% of 150,000 active; note: potency is the fitted concentration of half-maximal effect; nearly all actives have a fitted effect of over 55% in size
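150 nM 12hLO, 25 mM Hepes pH 7.0 + 0.01% Triton X-100; cpd preinc 15 min RT; 40 uM arachidonic acid, 30 min RT; Fe-XO 30 min; A573/A405 ratio as read-out.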
ALDH1A1 inh – qHTS Assay for Inhibitors of Aldehyde Dehydrogenase 1 (ALDH1A1). 7.3% of 220,000 active. AID 1030, 2008. Purified ALDH1A1, NADH fluorescence, propionaldehyde substrate. Potency, µM (series often up to 75.3 µM), without a hit: top-dose activity, negative = inhibition, usual class: inhibitors; active = well fitted inhibition curve with a large enough effect, not every such curve was filed as active; inconclusive = small, poorly fitted or top-dose-only effect, or another doubt; inactive = no such curve, though single readings can be large or run the other way;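 note: potency is the fitted concentration of half-maximal effect; plate controls were no enzyme wells and a reference inhibitor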
GLA spleen mod – qHTS Assay for Inhibitors and Activators of Human alpha-Galactosidase From Spleen Homogenate. Alpha-galactosidase A (Homo sapiens), P06280. human spleen homogenate, 4MU-alpha-Gal fluorescence, 40 min. Potency, µM (doses to about 80 µM), for inactives: at the highest dose activity change, negative = inhibition, hits mostly inhibitors. 0.008% of 240,000 active;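 note: potency is the fitted concentration of half-maximal effect; 0% = enzyme with vehicle and -100% = no enzyme basal signal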
Target sequence (P06280 32-429 limits assumed): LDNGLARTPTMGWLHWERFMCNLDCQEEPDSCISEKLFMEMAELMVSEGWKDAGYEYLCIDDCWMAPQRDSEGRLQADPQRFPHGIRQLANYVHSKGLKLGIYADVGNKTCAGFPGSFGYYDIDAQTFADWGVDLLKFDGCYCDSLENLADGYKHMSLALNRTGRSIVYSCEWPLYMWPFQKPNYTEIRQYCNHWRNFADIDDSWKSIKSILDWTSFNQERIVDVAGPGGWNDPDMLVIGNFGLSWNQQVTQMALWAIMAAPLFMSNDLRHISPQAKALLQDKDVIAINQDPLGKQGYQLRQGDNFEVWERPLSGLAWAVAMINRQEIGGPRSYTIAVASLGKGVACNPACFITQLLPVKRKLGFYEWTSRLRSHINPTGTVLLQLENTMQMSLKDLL
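Spleen homogenate 1 ug + cpd (titration) + 4-MU-alpha-D-galactopyranoside 1 mM; 37C 40 min; 50 mM citrate/phosphate pH 5.0, 0.01% Tween-20; stop pH 10; fluorescence 365/440; AC50 via Hill.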
GLA inh pH 4.5 – qHTS Assay for Inhibitors of Human alpha-Galactosidase at pH 4.5; Alpha-galactosidase A (Homo sapiens), P06280; purified enzyme, 4-MU-alpha-Gal fluorescence, pH 4.5; activity change, negative = inhibition, % at 105 µM; 230,000 tested, under 10 active;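 note: 0% = full activity with enzyme and -100% = basal without enzyme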
HPGD inh – qHTS Assay for Inhibitors of HPGD (15-Hydroxyprostaglandin Dehydrogenase) | purified HPGD, NADH fluorescence kinetic, PGE2 substrate | Potency, µM, inactives show at the top dose activity change, negative = inhibition, most hits filed as inhibitors | AID 894, 2007 | 4.3% of 150,000 active | 15-hydroxyprostaglandin dehydrogenase [NAD(+)] (Homo sapiens), P15428; active = well fitted inhibition curve with a large enough effect, not every such curve was filed as active; inconclusive = small, poorly fitted or top-dose-only effect, or another doubt; inactive = no such curve, though single readings can be large or run the other way; note: potency is the fitted concentration of half-maximal effect
Target sequence (P15428 whole entry, looked up): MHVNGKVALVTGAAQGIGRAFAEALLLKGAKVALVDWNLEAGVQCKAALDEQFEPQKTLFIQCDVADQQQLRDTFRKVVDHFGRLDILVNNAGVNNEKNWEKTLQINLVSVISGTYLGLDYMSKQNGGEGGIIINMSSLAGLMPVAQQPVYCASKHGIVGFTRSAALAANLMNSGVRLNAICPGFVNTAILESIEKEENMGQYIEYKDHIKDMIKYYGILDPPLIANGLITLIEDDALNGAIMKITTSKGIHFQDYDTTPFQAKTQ
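20 nM HPGD preincubated 15 min at room temperature with compound in 50 mM Tris-HCl pH 8, 0.01% Tween 20. Started with 1 mM NAD+ and 30 uM prostaglandin E2; NADH fluorescence (360/450 nm) read 5 times over 30-s intervals, last minus first.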
An asterisk follows results filed as active; [ ] = remark or other dose. In the library only some 10% were active in any assay of this set; here they are far more common. Unless noted, calls come from the whole dose curve; as a rule, active = well fitted curve in the direction sought with a large enough effect; inconclusive = small, poorly fitted or top-dose-only effect, or another doubt; inactive = no such curve, though single readings can be large; an effect the other way counts as inactive or inconclusive. Unless noted, % is set by controls: 0 for no effect and ±100 for the full control effect.

How did COCCNC(=O)CSc1nnc(-c2ccccc2)c(-c2ccccc2)n1 do in these assays?
ALDH1A1 inh: 22µM*; GLA spleen mod: 9%; GLA inh pH 4.5: 0

How did CC(C)N(C(=O)COC(=O)CNC(=O)c1ccc(Br)cc1)c1ccccc1 do in these assays?
PNC inhibitor: inconclusive; 12-hLO inh: 0%; ALDH1A1 inh: 4%; GLA spleen mod: -3%; GLA inh pH 4.5: 6; HPGD inh: -14%

What do the screens show for `CN(C(=O)c1cccc(COc2ccc(Cl)cc2Cl)c1)c1ccccc1`?
PNC inhibitor: 27; 12-hLO inh: -2%; ALDH1A1 inh: inconclusive; GLA spleen mod: -3%; GLA inh pH 4.5: -9; HPGD inh: 18µM*

How did CC[C@H](C)[C@H](NC(=O)[C@@H](NC(=O)[C@@H](CC(=O)NO)Cc1ccccc1)[C@@H](C)CC)C(=O)O do in these assays?
GLA spleen mod: 4%

Results for COC(=O)c1ccc(C(NC(=O)OCc2ccccc2)/C(=C/[C@@H](C)C(=O)NCc2cc(F)cc(F)c2)c2cccnc2)cc1 (some centres undefined) ?
12-hLO inh: -2%; ALDH1A1 inh: 0%; GLA spleen mod: -6%; GLA inh pH 4.5: -4; HPGD inh: -7%

What do the screens show for `CCC(C)NCCCCOc1ccc(Cl)cc1C` (centres undefined)?
PNC inhibitor: -25; 12-hLO inh: -7%; ALDH1A1 inh: inconclusive; GLA spleen mod: 3%; GLA inh pH 4.5: 0; HPGD inh: -11%

Results for CCC(=O)N(C)CCc1cc2c(c(OC)c1/C=N/NC(=O)c1ccc(Br)cc1)OCO2 ?
PNC inhibitor: 29; 12-hLO inh: 0%; ALDH1A1 inh: 1%; GLA spleen mod: 4%; GLA inh pH 4.5: -4; HPGD inh: -10%

How did Cc1nc(N2CCN(C(=O)c3ccco3)CC2)c2c3c(sc2n1)CCCC3 do in these assays?
PNC inhibitor: 71; 12-hLO inh: 2%; ALDH1A1 inh: 40µM*; GLA spleen mod: -15%; GLA inh pH 4.5: -2; HPGD inh: 16µM*

Results for CCCC(C(=O)NC1CCCC1)N(C(=O)Cn1nnc(-c2ccc(C)o2)n1)C1CCCC1 (centres undefined) ?
PNC inhibitor: inconclusive; 12-hLO inh: -10%; ALDH1A1 inh: 25µM*; GLA spleen mod: 6%; GLA inh pH 4.5: 0; HPGD inh: inconclusive

Results for COc1ccccc1-n1c(C)cc(/C=C2/C(=N)N3C(=NC2=O)SN=C3S(C)(=O)=O)c1C ?
ALDH1A1 inh: inconclusive; GLA spleen mod: 4%; GLA inh pH 4.5: 5

How did O=C(COC(=O)c1ccccc1C(=O)c1ccc(Cl)c([N+](=O)[O-])c1)NC1CCCCCC1 do in these assays?
PNC inhibitor: -22; 12-hLO inh: 1%; ALDH1A1 inh: 14µM*; GLA spleen mod: -3%; GLA inh pH 4.5: -4; HPGD inh: -17%

What do the screens show for `O=C1c2cccc([N+](=O)[O-])c2C(=O)N1CCO`?
ALDH1A1 inh: 6%; GLA spleen mod: 8%; GLA inh pH 4.5: 0

Results for CCc1nnc(NS(=O)(=O)c2ccc(NC(=O)c3cccc(Cl)c3)cc2)s1 ?
ALDH1A1 inh: 1%; GLA spleen mod: -7%; GLA inh pH 4.5: -3

Results for CCOC(=O)/C(C#N)=C1\SS/C(=C(/C#N)C(=O)OCC)S1 ?
GLA spleen mod: 14%; GLA inh pH 4.5: 5

How did CCS(=O)(=O)CCSc1nc2ccccc2s1 do in these assays?
PNC inhibitor: -4; 12-hLO inh: -6%; ALDH1A1 inh: inconclusive; GLA spleen mod: -12%; GLA inh pH 4.5: 3; HPGD inh: -12%

What do the screens show for `COc1ccc2[nH]cc(CCNc3ncncc3-c3cccc(NS(C)(=O)=O)c3)c2c1`?
ALDH1A1 inh: -9%; GLA spleen mod: 11%

What do the screens show for `COC(=O)CN1C(=O)C(O)(CC(=O)c2ccc(Br)cc2)c2ccccc21` (centres undefined)?
PNC inhibitor: -8; 12-hLO inh: 2%; ALDH1A1 inh: 0.35µM*; GLA spleen mod: 5%; GLA inh pH 4.5: 4; HPGD inh: -4%

What do the screens show for `COc1cccc(-c2nn3c(-c4ccco4)nnc3s2)c1`?
PNC inhibitor: -14; 12-hLO inh: -20%; ALDH1A1 inh: 3.5µM*; GLA spleen mod: -3%; GLA inh pH 4.5: -5; HPGD inh: inconclusive

Results for O=C(CN1CCN(c2ccc(O)cc2)CC1)Nc1ccc(SC(F)F)cc1 ?
PNC inhibitor: -3; 12-hLO inh: -17%; ALDH1A1 inh: 8.9µM*; GLA spleen mod: -10%; GLA inh pH 4.5: -6; HPGD inh: -7%

How did COCCCn1c2nc3ccccc3nc2c2c(=O)n(-c3ccccc3OC)cnc21 do in these assays?
PNC inhibitor: 16; 12-hLO inh: 1%; ALDH1A1 inh: inconclusive; GLA spleen mod: 5%; GLA inh pH 4.5: 2; HPGD inh: -20%

What do the screens show for `Cc1noc(C)c1CS(=O)(=O)c1ccc([N+](=O)[O-])cc1`?
ALDH1A1 inh: 32µM*; GLA spleen mod: -3%; GLA inh pH 4.5: 5

What do the screens show for `COc1cccc(C(=O)CSc2nnc(-c3cc(OC)c(OC)c(OC)c3)o2)c1`?
PNC inhibitor: 1; 12-hLO inh: 2%; ALDH1A1 inh: inconclusive; GLA spleen mod: 6%; GLA inh pH 4.5: -4; HPGD inh: -30%

How did COc1ccnc(N2CCN(c3ccc(Cl)cc3)CC2)c1C#N do in these assays?
PNC inhibitor: inconclusive; 12-hLO inh: -5%; ALDH1A1 inh: 13µM*; GLA spleen mod: 11%; GLA inh pH 4.5: -14; HPGD inh: inconclusive

Results for Cc1cccc(Cn2cnc3c(nnn3Cc3ccccc3F)c2=O)c1 ?
PNC inhibitor: 7; 12-hLO inh: -8%; ALDH1A1 inh: -8%; GLA spleen mod: 0%; GLA inh pH 4.5: 2; HPGD inh: 16µM*

How did Clc1ccc(Oc2nc3c(Cl)cccc3s2)cc1Cl do in these assays?
GLA spleen mod: 2%; GLA inh pH 4.5: 1

How did OC[C@@H]1O[C@@H](n2cnc3c(SCc4ccccc4)ncnc32)[C@@H](O)[C@H]1O do in these assays?
12-hLO inh: 0%[11.4 µM]; ALDH1A1 inh: -1%[13.5 µM]; HPGD inh: -4%

How did CC(NC(=O)c1nn(C)c(=O)c2ccccc12)c1ccccc1 (centres undefined) do in these assays?
PNC inhibitor: 39; 12-hLO inh: 7%; ALDH1A1 inh: 16µM*; GLA spleen mod: -3%; GLA inh pH 4.5: inconclusive; HPGD inh: -10%

How did Cc1nnc(SCc2ccc(Cl)cc2Cl)[nH]c1=O do in these assays?
PNC inhibitor: inconclusive; 12-hLO inh: 3%; ALDH1A1 inh: 14%; GLA spleen mod: 7%; GLA inh pH 4.5: -4; HPGD inh: 16µM*
